# From PubChem BioAssay AID602195 (The Scripps Research Institute Molecular Screening Center, 2012)
# Hit rate of the full screen: of about 1,600 compounds, about 430 (27%) were called active. Only a sample is shown. Unmarked numbers belong to inactive results. Cut-off read from the data, not from the text of the source: active = inhibition above about 29%; inactive = the rest.
# Target: Melanocortin receptor 4 (Homo sapiens) (UniProt P32245)
# Assay: blockers of MC4R cAMP signaling – cell-based, TR-FRET, confirmation (AID 602195);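 note: 0% = agonist stimulated wells alone and 100% = agonist stimulated wells plus saturating reference antagonist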
# Details: MC4R-expressing cells, MTII-stimulated cAMP, at 6.5 µM, active compounds read high
# Chain of Melanocortin receptor 4 (Homo sapiens) (P32245 whole entry, looked up): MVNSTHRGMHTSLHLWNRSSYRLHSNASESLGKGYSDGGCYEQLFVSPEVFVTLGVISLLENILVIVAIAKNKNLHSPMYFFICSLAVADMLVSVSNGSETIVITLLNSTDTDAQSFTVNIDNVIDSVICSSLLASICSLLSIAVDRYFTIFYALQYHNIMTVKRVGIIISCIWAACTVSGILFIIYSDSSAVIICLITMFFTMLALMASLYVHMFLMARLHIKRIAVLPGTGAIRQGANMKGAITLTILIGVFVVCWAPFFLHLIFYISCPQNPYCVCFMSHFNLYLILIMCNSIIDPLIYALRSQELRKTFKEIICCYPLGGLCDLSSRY
row,SMILES,inhibition
1,Cc1ccc(NC(=O)c2c(NC(=O)CCC(=O)O)sc3c2CCCCC3)cc1,1.41%
2,COc1ccc(-c2nc3n(c(=O)c2C#N)CCS3)c(OC)c1,-26.2%
3,O=C(O)CCn1cc(/C=C/C(=O)c2ccc(Cl)cc2)c(-c2cccc(Br)c2)n1,13.2%
4,Cc1ccc(-c2nnc(CN3CCN(C)CC3)o2)cc1,7.87%
5,O=C(Nc1nnc(Cc2ccc(Cl)cc2)s1)c1cccnc1,-6.82%
6,O=C1/C(=C\c2ccc([N+](=O)[O-])cc2)CS(=O)(=O)C/C1=C/c1ccc([N+](=O)[O-])cc1,31.9% (active)
7,N#C/C=C1\Sc2ccccc2C(=O)N1CC(=O)N1CCN(S(=O)(=O)c2ccccc2)CC1,3.29%
8,COc1ccc2sc(-c3ccc(S(C)(=O)=O)cc3)c(-c3ccc(C(N)=O)cc3)c2c1,27.4%
9,CC(C)Oc1c(Br)cc(Br)cc1/C=N/NC(N)=S,25.2%
10,Cc1ccc(NC(=O)C(C)OC(=O)Cc2c[nH]c3ccccc23)cc1S(=O)(=O)N1CCOCC1 (centres undefined),5.56%
11,O=C(COC(=O)[C@H](Cc1ccccc1)NC(=O)c1cccs1)Nc1cc(F)ccc1F,14.7%
12,Cc1cccc(OCC(O)Cn2c(N3CCCCC3)nc3c2c(=O)[nH]c(=O)n3C)c1 (centres undefined),-4.42%
13,CCCC(C(=O)n1nc(C)cc1C)C(NS(=O)(=O)c1ccc(C)cc1)c1ccccc1 (centres undefined),13.1%
14,CC1(C)C(c2cccs2)=[N+]([O-])C2(CCCCC2=O)N1O (centres undefined),-17.8%
15,COC(=O)[C@H](Cc1ccccc1)NC(=O)[C@@H]1C[C@H]1[C@@H](NC(=O)OCc1ccccc1)c1ccccc1,62.1% (active)
16,Cc1ccc(Sc2ccc(NC(=O)c3ccc(F)cc3)cc2C#N)cc1,24.9%
17,O=C(NCC1CCN(Cc2ccccc2Cl)CC1)Nc1cccc(Cl)c1,-1.08%
18,O=S(=O)(NCc1ccco1)c1cnc(Cl)c(Cl)c1,54.2% (active)
19,COCCCNC(=O)/C(C#N)=C/c1c(N2CCCCCC2)nc2ccccn2c1=O,11.9%
20,Cc1nc2ccccc2c(=O)n1NC(=O)c1ccc(Cl)c([N+](=O)[O-])c1,44.2% (active)
21,CN(CC(=O)NCCc1ccccn1)S(=O)(=O)c1ccc(Cl)cc1,-19.7%
22,O=C(CSc1nc2ccc(Nc3nc(N4CCOCC4)nc(N4CCOCC4)n3)cc2s1)NCc1ccco1,-2.81%
23,CCOC(=O)c1c(-c2ccccc2)oc2cc(Br)c(O)c(C=O)c12,68.6% (active)
24,CC1(C)Cc2ccccc2-c2[nH]c(=S)[nH]c(=O)c21,36.1% (active)
25,CN(C)C(CNC(=O)CCCOc1ccccc1)c1ccco1 (centres undefined),-4.52%
26,COc1ccc(Oc2c(Cl)cnn(-c3ccccc3)c2=O)cc1,72.2% (active)
27,O=C(COC(=O)c1c2c(nc3ccccc13)CCCC2)c1ccc(Br)s1,13.6%

row,SMILES,inhibition
1,CC(NS(=O)(=O)c1ccc(Br)cc1)C(=O)NCC1CCCO1 (centres undefined),0.92%
2,O=C(Nc1ccccc1Cl)/C(Cl)=C(\Cl)S(=O)c1ccccc1 (centres undefined),-8.38%
3,CC(C)Oc1ccc(/C=C(\NC(=O)/C=C/c2ccco2)C(=O)NCCc2nc3ccccc3[nH]2)cc1,-6.84%
4,CC(=O)Nc1ccc(Sc2ccccc2C(=O)N2CCCC2)cn1,-13.6%
5,O=C(OCC(=O)N1CCCCCC1)c1cnc(Cl)c(Cl)c1,35.9% (active)
6,Cc1ccc(S(=O)(=O)N(C)CC(=O)OCC(=O)N2CC(=O)Nc3ccccc32)cc1,16.8%
7,COc1ccccc1N(CC(=O)N/N=C(\C)c1ccccc1O)S(=O)(=O)c1ccc(C)cc1,11.1%
8,O=C(c1ccc2c(c1)N(Cc1ccc(F)cc1)C(=O)c1ccccc1S2(=O)=O)N1CCN(c2ccccn2)CC1,-2.23%
9,Cc1ccc(NC(=O)COC(=O)CNC(=O)c2ccc(Cl)cc2Cl)cc1S(=O)(=O)N1CCOCC1,13.7%
10,Cc1nnc(N/N=C/C2CC=CCC2)[nH]c1=O (centres undefined),2.83%
11,Cc1ccc(C)c(S(=O)(=O)N2CCN(CC(=O)Nc3ccc([N+](=O)[O-])cc3)CC2)c1,-6.36%
12,C#Cc1cc(N2CCN(C(=O)c3ccoc3)CC2)n2nc(-c3cccc(Cl)c3)cc2n1,36.4% (active)
13,Cc1c(CCC(=O)O)c(=O)oc2cc(OCc3ccc(Br)cc3)ccc12,-0.06%
14,COc1ccc2oc(N)c(C=O)c(=O)c2c1,-15.9%
15,COc1ccc(C(C)C)cc1S(=O)(=O)Nc1ncn[nH]1,5.25%
16,COc1ccc(/C=N/OCC(=O)N(Cc2ccccc2)c2ccccc2C(=O)O)cc1,1.15%
17,COc1ccc(-c2n[nH]c(C)c2-c2ccccc2OC)c(O)c1,0.3%
18,O=C(COC(=O)Cn1cnc2ccccc2c1=O)NCC12CC3CC(CC(C3)C1)C2,30.5% (active)
19,COc1ccc(C(C[N+](=O)[O-])n2nc(C)cc2C)cc1 (centres undefined),-13.7%
20,O=C(Nc1ccc(F)c([N+](=O)[O-])c1)C1CC(=O)N(Cc2ccccc2)C1 (centres undefined),42.5% (active)
21,Cc1ccccc1-c1n[nH]c(=S)n1/N=C/c1ccc(-c2ccccc2Br)o1,0.08%
22,Cc1ccc(S(=O)(=O)CCC(=O)OCC(=O)N(C)Cc2ccccc2)cc1,7.91%
23,O=C(Cn1nnc2ccccc2c1=O)Nc1cc(C(F)(F)F)ccc1N1CCOCC1,-7.03%
24,CC(C)(C)OC(=O)N1CCC(NC(=O)c2[nH]cnc2C(=O)N[C@@H](Cc2ccccc2)C(=O)OCc2ccccc2)CC1,55.3% (active)
25,COc1cccc(OC)c1C(=O)Nc1c(C(=O)N2CCN(c3ccccn3)CC2)oc2ccccc12,-8.35%
26,CC(=O)N1CCN(S(=O)(=O)c2c(F)cc(F)c(Cl)c2F)CC1,45.1% (active)
27,CCOc1ccc(Nc2nc(Cl)nc(N3CCN(c4ccc(OC)cc4)CC3)n2)cc1,33.7% (active)
